The source of these data is PubChem BioAssay (NCATS).

Records with an inconclusive call do not appear. The source made the active and inactive calls. Unless noted, calls follow the shape of the full dose curve.

Test [1] is described as follows: qHTS for Inhibitors of the Functional Ribonucleoprotein Complex (vRNP) of Lassa (LASV) Arenavirus: LASV Primary Screen - GLuc reporter signal (AID 1347082; calls by dose curve; tested in HEK293 reporter line; also: nearly all actives have a fitted effect of over 60% in size; also: potency is read from the fitted curve at half-maximal effect; as to activity change, negative = inhibition: % is scaled to controls: 0 for no effect and ±100 for the full control effect).
The nature of test [2]: qHTS for Inhibitors of the Functional Ribonucleoprotein Complex (vRNP) of Lassa (LASV) Arenavirus: Viability assay - alamar blue signal for LASV Primary Screen (AID 1347083; calls by dose curve; tested in HEK293 reporter line; also: nearly all actives have a fitted effect of over 80% in size; also: potency is read from the fitted curve at half-maximal effect). In general terms: Quantitative high-throughput screening tests each substance at several concentrations.
Test [3] is described as follows: qHTS for Inhibitors of the Functional Ribonucleoprotein Complex (vRNP) of Lymphocytic Choriomeningitis Arenaviruses (LCMV): Viability assay - alamar blue signal for LCMV Primary Screen (AID 1347085; calls by dose curve; tested in HEK293 reporter line; also: nearly all actives have a fitted effect of over 80% in size; also: potency is read from the fitted curve at half-maximal effect).
The target of test [4] is Nucleoprotein (Lymphocytic choriomeningitis virus (strain Armstrong)) (UniProt P09992). Nature of the test: qHTS for Inhibitors of the Functional Ribonucleoprotein Complex (vRNP) of Lymphocytic Choriomeningitis Arenaviruses (LCMV): LCMV Primary Screen - GLuc reporter signal (AID 1347086). Also: nearly all actives have a fitted effect of over 70% in size. Also: potency is read from the fitted curve at half-maximal effect. As to activity change, negative = inhibition: % is scaled to controls: 0 for no effect and ±100 for the full control effect.
Nucleoprotein (Lymphocytic choriomeningitis virus (strain Armstrong)), sequence (P09992 whole entry, looked up): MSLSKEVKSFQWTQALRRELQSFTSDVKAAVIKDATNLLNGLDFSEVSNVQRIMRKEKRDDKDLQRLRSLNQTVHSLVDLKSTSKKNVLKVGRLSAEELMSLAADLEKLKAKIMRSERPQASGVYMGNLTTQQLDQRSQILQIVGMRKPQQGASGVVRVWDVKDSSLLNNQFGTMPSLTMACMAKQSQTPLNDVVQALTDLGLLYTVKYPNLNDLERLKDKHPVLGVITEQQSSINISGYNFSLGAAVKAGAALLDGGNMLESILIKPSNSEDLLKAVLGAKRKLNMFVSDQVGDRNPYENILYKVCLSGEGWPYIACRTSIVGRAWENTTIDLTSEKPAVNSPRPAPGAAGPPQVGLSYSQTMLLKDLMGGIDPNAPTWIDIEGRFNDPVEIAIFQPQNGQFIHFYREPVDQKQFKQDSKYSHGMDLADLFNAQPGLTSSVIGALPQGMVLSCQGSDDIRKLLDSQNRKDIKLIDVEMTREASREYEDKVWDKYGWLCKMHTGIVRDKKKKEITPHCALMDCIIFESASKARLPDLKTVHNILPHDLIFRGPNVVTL
Test [5] can be described thus: Cytotoxicity counterscreen for inhibitors of SARS-CoV-2 cell entry (AID 1645845). Also: nearly all actives have a fitted effect of over 50% in size. Summed up: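 Counterscreen run in the same HEK293-ACE2 line as the pseudotyped-particle entry assay, without particles. Viability after 48 h at 37 C was read as ATP luminescence, scaled between cell-containing and cell-free wells.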
A general note: Counterscreens check selectivity or assay interference.

Test [6] in a line: Primary qHTS to identify inhibitors of SARS-CoV-2 cell entry (AID 1645846). Also: nearly all actives have a fitted effect of over 45% in size. To be noted: activity change, negative = inhibition: at 57.1 µM (top of the series) unless noted. Summed up: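 Using luciferase-reporting pseudoviruses carrying Wuhan-Hu-1 spike, the screen tracks entry into stably ACE2-expressing cells over 48 hr. Activity is expressed relative to spike particles versus particles lacking any fusion protein.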

Test [7] in a line: qHTS profiling of the MIPE4 collection as inhibitors of Plasmodium falciparum (3D7) proliferation (AID 743344; call rule not given here;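 also: scaled between DMSO vehicle wells and 0.29 µM artemisinin as full inhibition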). The settings on record: P. falciparum 3D7 in erythrocytes, SYBR Green DNA fluorescence, 72 h; at 28.5 µM (top of the series) unless noted. Summed up: (§1)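 Parasite DNA was quantified by SYBR Green I fluorescence (ex 485, em 535 nm) after overnight lysis in saponin/Triton buffer at room temperature. Cultures at 0.3% parasitemia and 2.5% hematocrit were first exposed to compound for 72 h at 37 C; signals were normalised to artemisinin (0.29 uM) and vehicle wells.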

A short description of test [8]: qHTS profiling of the MIPE4 collection as inhibitors of Plasmodium falciparum (DD2) proliferation (Rep 2) (AID 743346; call rule not given here). To be noted: P. falciparum Dd2 in erythrocytes, SYBR Green DNA, 72 h; at 28.5 µM (top of the series) unless noted. Summed up:
as §1

The nature of test [9]: qHTS profiling of the MIPE4 collection as inhibitors of Plasmodium falciparum (HB3) proliferation (AID 743347; call rule not given here;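 also: plate controls were DMSO vehicle wells for no effect and artemisinin wells for full effect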). To be noted: P. falciparum HB3 in erythrocytes, SYBR Green DNA, 72 h; at 28.5 µM (top of the series) unless noted. Summed up: as §1
Test [10] is described as follows: Validation screen for inhibitors of Lassa infection (AID 463096). Also: % is scaled to controls: 0 for no effect and ±100 for the full control effect.
For test [11], the target named is M-phase phosphoprotein 8 (Homo sapiens) (UniProt Q99549). Put plainly: qHTS Validation Assay for Inhibitors for MPP8 Chromodomain Interactions with Methylated Histone Tails (AID 488949; active = well fitted curve in the direction sought with a large enough effect; an effect the other way counts as inactive or inconclusive;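 also: AlphaScreen signal from MPP8 chromodomain bound to biotinylated H3K9me3 peptide; top concentration of the series differs between compounds; % is scaled to controls: 0 for no effect and ±100 for the full control effect; nearly all actives have a fitted effect of over 55% in size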). Summed up: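 Chemiluminescent proximity assay: histidine-tag capture via nickel acceptor beads, biotin peptide via streptavidin donor beads. Protein and peptide each at 50 nM, pH 7.4, with 30 min incubations at room temperature for complex formation, compound exposure and bead binding.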
M-phase phosphoprotein 8 (Homo sapiens), sequence (Q99549 whole entry, looked up): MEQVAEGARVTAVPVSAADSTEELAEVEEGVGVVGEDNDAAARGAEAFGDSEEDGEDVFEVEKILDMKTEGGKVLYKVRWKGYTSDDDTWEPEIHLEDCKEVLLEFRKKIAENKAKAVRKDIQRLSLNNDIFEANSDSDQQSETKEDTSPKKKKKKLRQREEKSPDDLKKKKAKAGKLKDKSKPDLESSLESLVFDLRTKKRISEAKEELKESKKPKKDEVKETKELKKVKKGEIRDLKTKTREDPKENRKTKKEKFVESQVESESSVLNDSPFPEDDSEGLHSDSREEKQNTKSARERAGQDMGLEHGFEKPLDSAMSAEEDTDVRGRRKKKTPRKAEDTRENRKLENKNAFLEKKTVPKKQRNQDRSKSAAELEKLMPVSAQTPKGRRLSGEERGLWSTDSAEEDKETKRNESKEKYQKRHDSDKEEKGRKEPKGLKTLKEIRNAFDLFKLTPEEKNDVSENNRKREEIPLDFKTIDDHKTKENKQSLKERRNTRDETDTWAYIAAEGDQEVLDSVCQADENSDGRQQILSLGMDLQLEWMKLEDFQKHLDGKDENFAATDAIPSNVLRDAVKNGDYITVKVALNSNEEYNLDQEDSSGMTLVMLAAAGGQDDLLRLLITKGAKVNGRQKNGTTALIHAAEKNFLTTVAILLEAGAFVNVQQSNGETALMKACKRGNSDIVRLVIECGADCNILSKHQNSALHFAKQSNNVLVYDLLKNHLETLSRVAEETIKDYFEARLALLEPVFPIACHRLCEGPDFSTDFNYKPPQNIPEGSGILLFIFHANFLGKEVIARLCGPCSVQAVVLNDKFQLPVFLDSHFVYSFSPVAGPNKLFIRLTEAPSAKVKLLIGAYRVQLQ

Test [12] can be described thus: Inducers of the Endoplasmic Reticulum Stress Response (ERSR) in human glioma: Validation (AID 504836; active = well fitted curve in the direction sought with a large enough effect; an effect the other way counts as inactive or inconclusive; also: 0% is about no effect). Summed up: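 Stably transfected U87-MG glioma cells carrying a GRP78-based luciferase sensor; 16 h compound incubation. Luminescence end-point read 10 min after Bright-Glo addition at room temperature.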
The nature of test [13]: qHTS assay for small molecule agonists of the antioxidant response element (ARE) signaling pathway (AID 651741; active = well fitted activation curve with a large enough effect in the signal ratio; the % refers to the signal ratio; also: potency is read from the fitted curve at half-maximal effect). Summed up:
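Stably integrated ARE-beta-lactamase reporter HepG2 cells; 16 h compound incubation, 37 C; LiveBLAzer FRET substrate 2 h at room temperature; fluorescence intensity.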

Test [14] has as its target Alpha-galactosidase (Coffea arabica) (UniProt Q42656). Nature of the test: Counterscreen for Glucocerebrosidase Inhibitors: qHTS Assay for Coffee Bean alpha-Galactosidase at pH 4.5 (AID 957; active = well fitted curve in the direction sought with a large enough effect; an effect the other way counts as inactive or inconclusive;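 also: plate controls were enzyme alone for no effect and no enzyme for full effect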). Summed up:
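Enzyme is added first (2 nM final), then compounds titrated from 0.7 nM to 77 uM, then 80 uM 4-methylumbelliferyl alpha-D-galactopyranoside; after 20 min at room temperature a pH 10 NaOH/glycine stop precedes fluorescence reading at 365/440 nm.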

For test [15] the target is unchanged. Nature of the test: Counterscreen for Glucocerebrosidase Inhibitors: qHTS Assay for Coffee Bean alpha-Galactosidase at pH 5.9 (AID 998; active = well fitted curve in the direction sought with a large enough effect; an effect the other way counts as inactive or inconclusive;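 also: plate controls were uninhibited enzyme for no effect and no-enzyme basal signal for full effect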). Summed up:
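Enzyme 2 nM + cpd (0.7 nM–77 uM titration) + 4-MU-alpha-Gal 80 uM, pH 5.9 citrate/Tween-20, RT 20 min, NaOH/glycine stop pH 10, fluor 365/440. Normalized to no-enzyme and full-activity controls; Hill-fit AC50.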

The target in test [16] is Cytochrome P450 3A4 (Homo sapiens) (UniProt P08684). Nature of the test: qHTS Assay for Inhibitors and Substrates of Cytochrome P450 3A4 (AID 884; active = well fitted curve in the direction sought with a large enough effect; an effect the other way counts as inactive or inconclusive; also: potency is read from the fitted curve at half-maximal effect; nearly all actives have a fitted effect of over 50% in size). Summed up:
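Luminescent readout of luciferin produced by CYP3A4 (20 nM) dealkylation of Luciferin-PPXE, 25 uM (its KM). NADPH-driven reaction ran 60 min at RT after 10 min compound preincubation; data scaled to 57 uM ketoconazole as 100% inhibition.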

Test [17] has the same target. Nature of the test: qHTS Assay for Activators of Cytochrome P450 3A4 (AID 885; active = well fitted curve in the direction sought with a large enough effect; an effect the other way counts as inactive or inconclusive; also: nearly all actives have a fitted effect of over 65% in size). Summed up:
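Activators are scored by enhanced luminescence from CYP3A4 conversion of luciferin-PPXE (25uM, equal to KM) to luciferin, after 60 min at RT with an NADPH-regenerating system.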

A short description of test [18]: qHTS profiling of the MIPE4 collection as inhibitors of Plasmodium falciparum (DD2) proliferation (AID 743345; call rule not given here). To be noted: P. falciparum Dd2 in erythrocytes, SYBR Green DNA, 72 h; at 28.5 µM (top of the series) unless noted. Summed up:
as §1

Cytochrome P450 3A4 (Homo sapiens), sequence (P08684 whole entry, looked up): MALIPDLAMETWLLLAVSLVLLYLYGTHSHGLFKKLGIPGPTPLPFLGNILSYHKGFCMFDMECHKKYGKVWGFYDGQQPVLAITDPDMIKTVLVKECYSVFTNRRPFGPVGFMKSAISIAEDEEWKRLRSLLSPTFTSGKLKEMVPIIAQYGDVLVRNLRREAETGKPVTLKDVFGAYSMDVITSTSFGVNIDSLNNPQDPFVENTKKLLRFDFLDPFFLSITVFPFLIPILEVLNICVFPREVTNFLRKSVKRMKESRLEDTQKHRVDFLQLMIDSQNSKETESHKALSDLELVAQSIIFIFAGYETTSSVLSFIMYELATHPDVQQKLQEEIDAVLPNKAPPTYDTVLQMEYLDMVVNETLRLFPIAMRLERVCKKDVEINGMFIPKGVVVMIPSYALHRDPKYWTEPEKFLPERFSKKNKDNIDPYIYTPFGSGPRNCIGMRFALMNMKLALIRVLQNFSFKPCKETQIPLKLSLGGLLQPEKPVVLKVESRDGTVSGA
Alpha-galactosidase (Coffea arabica), sequence (Q42656 whole entry, looked up): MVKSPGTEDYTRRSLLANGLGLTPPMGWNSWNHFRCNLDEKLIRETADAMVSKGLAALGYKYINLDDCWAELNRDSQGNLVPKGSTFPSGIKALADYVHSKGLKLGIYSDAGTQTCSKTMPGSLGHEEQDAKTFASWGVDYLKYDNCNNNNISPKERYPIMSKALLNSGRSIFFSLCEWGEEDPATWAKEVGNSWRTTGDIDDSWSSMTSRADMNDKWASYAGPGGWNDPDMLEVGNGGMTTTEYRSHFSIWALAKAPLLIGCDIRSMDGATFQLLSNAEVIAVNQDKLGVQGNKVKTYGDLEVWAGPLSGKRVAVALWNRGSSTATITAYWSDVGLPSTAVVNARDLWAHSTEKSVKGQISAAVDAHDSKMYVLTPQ

Take `Cc1ccc2c(c1)C(=O)[C@]1(O)CCN(c3ccccc3)C1=N2`: the Potency result in test [1], in test [2], in [3], in test [4] and in [5] was “inactive” each time. Moreover, the activity change, negative = inhibition in [6] is -18.4%.

With `CC(=O)SCC(Cc1ccccc1)C(=O)NCC(=O)OCc1ccccc1` (stereo not given), the Potency is 1090 nM (active) in [1], 432 nM (active) in test [2], 172 nM (active) in test [3] and 273 nM (active) in test [4]. The Potency result in test [5] was “inactive”. Moreover, the activity change, negative = inhibition in test [6] was -34.7%.

In turn, `CC[C@H](C=C[C@@H](C)[C@H]1CC[C@H]2[C@@H]3CC=C4C[C@@H](O)CC[C@]4(C)[C@@H]3CC[C@]12C)C(C)C` gave a parasite growth, % of DMSO control in test [7] of 84.3% [at 9.64 µM]. Also, in test [8], the parasite growth, % of control (lower = inhibition) is 117% [at 9.64 µM]. Also, the growth, % of control in [9] came out at 89% [at 9.64 µM]. Also, the Potency entry in [1], in test [2], in test [3], in test [4], in test [5] and in [6] was “inactive” throughout.

With `Nc1nc(N)c2nc(CNc3ccc(C(=O)NC(CCC(=O)O)C(=O)O)cc3)cnc2n1` (stereo not given), the Potency result in [10], in [11], in test [1], in test [2], in test [3] and in [4] was “inactive” each time. Moreover, the Potency entry in test [5] and in test [6] was “inactive” in each case. Also, the call in [12] was inactive. Further, in [13], the Potency was 77 nM (active).

With `COc1cccc(-c2cc(=O)c3ccccc3o2)c1N`, the outcome in test [14], in test [15] and in test [12] was inactive. For the same compound, the Potency entry in [1], in test [2], in test [3], in test [4], in [5] and in [6] was “inactive” throughout.

Take `O=C1Nc2ccc(I)cc2/C1=C/c1cc(Br)c(O)c(Br)c1`: the Potency in test [16] is 5010 nM (active). Further, the Potency entry in test [17], in [10], in test [1], in test [2], in [3] and in test [4] was “inactive” in each case. Further, the Potency entry in test [5] is “inactive”. For the same compound, the result in test [15] and in test [12] was inactive. Besides, the activity change, negative = inhibition in test [6] is -7.81%.

In the case of `CCCNC(=O)Nc1ccc(Oc2ncnc3cc(OC)c(OC)cc23)cc1Cl`, the parasite growth, % of DMSO control in test [7] worked out at 38.8%. This compound showed a parasite growth remaining, % of DMSO control (lower = more inhibition) in [18] of 61.5%. For the same compound, in test [8], the parasite growth, % of control (lower = inhibition) came out at 30.3%. Moreover, the growth, % of control in [9] stood at 34.8%. Moreover, the Potency result in [1], in test [2], in test [3], in test [4] and in test [5] was “inactive” each time. For the same compound, the activity change, negative = inhibition in [6] is -16.7%.

For `COC1CCC(N(C(=O)C2CCC(C)CC2)c2cc(C3=CCCCC3)sc2C(=O)O)CC1` (stereo not given), the parasite growth, % of DMSO control in test [7] is 31.6%. This compound displayed a parasite growth remaining, % of DMSO control (lower = more inhibition) in [18] of 61.5%. Further, the parasite growth, % of control (lower = inhibition) in [8] came out at 44.7%. Moreover, the Potency entry in test [1], in test [2], in [3], in test [4] and in test [5] was “inactive” throughout. Moreover, in test [6], the activity change, negative = inhibition was 1.37%.

Consider `O=c1c(O)c(-c2cc(O)c(O)c(O)c2)oc2cc(O)cc(O)c12`, for which the Potency entry in [17], in test [1], in test [2], in test [3], in test [4] and in test [5] was “inactive” in each case. The Potency entry in [6] was “inactive”. Also, the outcome in test [14], in test [15] and in test [12] was inactive.
